Data: PubChem BioAssay (EPA / NIEHS)
Several values for one entry are separate records, joined by “and”; a condition that tells them apart may be missing. Equal values may be shown once. Results filed as inconclusive are left out. More than one record can exist for a structure, and the calls need not agree. Activity calls are given as the source filed them. How the source made its calls, unless noted: active means hit-call score of the fitted dose curve at least 0.9, where 1 is the maximum; inactive means score below 0.9.

Experiments:
[1] = ATG_TCF_b_cat_CIS: Attagene CIS-FACTORIAL HepG2 Assay for human T-Cell-Factor with beta-catenin (TCF/b-cat) (AID 2282965); details: HepG2 TCF/beta-catenin cis-reporter transcription, actives raise or lower the signal
Outline: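 HepG2 cells transiently transfected with multiple cis-promoter-regulated reporter transcription units, so endogenous transcription factor activity is measured. Reporter mRNA read 24 hours after dosing by RT-PCR, fluorescent labelling and capillary electrophoresis; bidirectional fitting against DMSO.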

[2] = ATG_TAL_CIS: Attagene CIS-FACTORIAL HepG2 Assay for human TAL Basal Promoter (AID 2282966); details: HepG2 Attagene cis-factorial TAL promoter reporter; actives raise or lower the signal;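 further: background control endpoint measuring basal TAL promoter reporter mRNA not a specific factor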
Outline: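 In this cell-based multiplex, HepG2 liver cells bearing cis-promoter reporter constructs are dosed for 24 hours. Total RNA is reverse-transcribed and amplified, labelled fragments are sized by capillary electrophoresis, and signal changes are fitted bidirectionally versus DMSO.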

[3] = ATG_TGFb_CIS: Attagene CIS-FACTORIAL HepG2 Assay for human Transforming Growth Factor (TGF) (AID 2282967); details: HepG2 Attagene CIS TGFb reporter, mRNA transcription; actives raise or lower the signal
Outline: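 Readout: fluorescently labeled reporter cDNA fragments resolved by capillary electrophoresis after RT-PCR. Transfected HepG2 cells dosed for 24 h; endogenous TF activity at TGFB1-linked cis element; gain or loss fitted relative to DMSO.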

[4] = ATG_VDRE_CIS: Attagene CIS-FACTORIAL HepG2 Assay for human Vitamin D Receptor Element (VDRE) (AID 2282968); details: HepG2 VDRE cis-reporter transcription, actives raise or lower the signal
Outline: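 RT-PCR/CE readout of reporter mRNA; HepG2, transient transfection, 24 h dosing; DMSO baseline; bidirectional analysis.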

[5] = molecular target: Nuclear receptor subfamily 1 group I member 3 (Homo sapiens) (UniProt Q14994); experiment: ATG_CAR_TRANS: Attagene TRANS-FACTORIAL HepG2 Assay for human Constitutive Androstane Receptor (CAR) (AID 2282969; active means hit-call score of the fitted dose curve at least 0.9, where 1 is the maximum;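 further: activators raise reporter mRNA above DMSO so AC50 marks induction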); details: HepG2 Attagene TRANS-FACTORIAL CAR reporter
Outline: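 HepG2 cells transiently transfected with multiplexed GAL4-UAS reporter units expressing chimeric NR-Gal4 proteins; compound exposure 24 h. Reporter mRNA measured by RT-PCR, 6-FAM labelling, HpaI digestion and capillary electrophoresis; gain-of-signal fitted against DMSO baseline.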

[6] = molecular target: Estrogen receptor (Homo sapiens) (UniProt P03372); experiment: ATG_ERa_TRANS: Attagene TRANS-FACTORIAL HepG2 Assay for human Estrogen Receptor alpha (ERa) (AID 2282970; active means hit-call score of the fitted dose curve at least 0.9, where 1 is the maximum); details: HepG2 Attagene TRANS ERa GAL4 reporter, mRNA
Outline: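 After 24 h of compound treatment, RNA from HepG2 cells bearing transfected GAL4-UAS reporter constructs is converted to cDNA, amplified and fluorescently labelled. Capillary electrophoresis resolves the ERa-linked reporter; DMSO serves as negative control.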

[7] = molecular target: X-box-binding protein 1 (Homo sapiens) (UniProt P17861); experiment: ATG_Xbp1_CIS: Attagene CIS-FACTORIAL HepG2 Assay for human X-box Binding Protein 1 (XBP1) (AID 2282972); details: HepG2 XBP1 cis-element reporter, Attagene multiplex; actives raise or lower the signal
Outline: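 HepG2, transient MRTU transfection (cis-promoter driven), 24 h compound exposure. Total RNA → oligo(dT) RT → PCR → 6-FAM labeling → HpaI cut → CE. Bidirectional fit vs DMSO.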

[8] = ATG_M_19_TRANS: Attagene TRANS-FACTORIAL HepG2 Assay for M19 Transcription Factor (Internal Marker) (AID 2282974; active means hit-call score of the fitted dose curve at least 0.9, where 1 is the maximum); details: HepG2 Attagene TRANS-FACTORIAL M19 internal marker reporter
Outline: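 Multiplexed TRANS format: HepG2 liver cells bearing transient GAL4-UAS reporter units, chemical treatment 24 h, reporter transcripts quantified by RT-PCR plus capillary electrophoresis. DMSO defines baseline.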

[9] = ATG_GAL4_TRANS: Attagene TRANS-FACTORIAL HepG2 Assay for GAL4 (Internal Marker) (AID 2282976; active means hit-call score of the fitted dose curve at least 0.9, where 1 is the maximum); details: HepG2 Attagene TRANS GAL4 internal marker reporter
Outline: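 RT-PCR/capillary electrophoresis readout of reporter mRNA. HepG2, transient MRTU transfection (GAL4-UAS reporters), 24 h compound exposure. Background-control endpoint, positive direction vs DMSO baseline.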

[10] = molecular target: Steroid hormone receptor ERR1 (Homo sapiens) (UniProt P11474); experiment: ATG_ERRa_TRANS: Attagene TRANS-FACTORIAL HepG2 Assay for human Estrogen-Related Receptor alpha (ERRa) (AID 2282971; active means hit-call score of the fitted dose curve at least 0.9, where 1 is the maximum); details: HepG2 Attagene TRANS reporter, ERRa transactivation
Outline: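 Transfected HepG2, 24 h dosing, ERRa-Gal4 chimera driving GAL4-UAS reporter. Readout: reporter mRNA via RT-PCR plus capillary electrophoresis (fluorescence). Positive direction vs DMSO control.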

Sequence of Nuclear receptor subfamily 1 group I member 3 (Homo sapiens) (Q14994 whole entry, looked up, the tested form may be a part): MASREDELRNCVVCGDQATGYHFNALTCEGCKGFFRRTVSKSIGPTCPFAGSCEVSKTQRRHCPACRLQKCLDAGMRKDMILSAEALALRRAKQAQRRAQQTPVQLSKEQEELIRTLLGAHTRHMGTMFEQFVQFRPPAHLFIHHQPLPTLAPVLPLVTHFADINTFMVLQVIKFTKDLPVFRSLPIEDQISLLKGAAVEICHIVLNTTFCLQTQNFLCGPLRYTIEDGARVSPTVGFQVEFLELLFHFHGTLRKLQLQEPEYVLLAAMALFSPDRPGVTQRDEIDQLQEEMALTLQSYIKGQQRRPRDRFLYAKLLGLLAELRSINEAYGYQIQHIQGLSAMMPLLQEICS
Sequence of Estrogen receptor (Homo sapiens) (P03372 whole entry, looked up, the tested form may be a part): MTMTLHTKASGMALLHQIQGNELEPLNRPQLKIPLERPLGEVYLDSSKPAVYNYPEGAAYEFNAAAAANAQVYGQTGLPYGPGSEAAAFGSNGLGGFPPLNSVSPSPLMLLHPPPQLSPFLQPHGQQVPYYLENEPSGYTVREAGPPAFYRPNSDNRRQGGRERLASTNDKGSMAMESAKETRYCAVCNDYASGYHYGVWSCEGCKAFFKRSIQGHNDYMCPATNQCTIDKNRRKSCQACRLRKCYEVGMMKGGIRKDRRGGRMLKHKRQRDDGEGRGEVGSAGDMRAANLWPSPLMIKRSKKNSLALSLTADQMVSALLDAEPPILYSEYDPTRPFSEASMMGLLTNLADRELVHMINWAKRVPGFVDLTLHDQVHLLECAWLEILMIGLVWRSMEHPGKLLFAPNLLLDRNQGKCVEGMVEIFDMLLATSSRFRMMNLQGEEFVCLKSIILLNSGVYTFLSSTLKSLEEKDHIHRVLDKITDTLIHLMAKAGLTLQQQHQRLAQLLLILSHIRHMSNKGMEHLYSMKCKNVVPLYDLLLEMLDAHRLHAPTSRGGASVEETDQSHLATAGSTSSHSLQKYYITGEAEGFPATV
Sequence of X-box-binding protein 1 (Homo sapiens) (P17861 whole entry, looked up): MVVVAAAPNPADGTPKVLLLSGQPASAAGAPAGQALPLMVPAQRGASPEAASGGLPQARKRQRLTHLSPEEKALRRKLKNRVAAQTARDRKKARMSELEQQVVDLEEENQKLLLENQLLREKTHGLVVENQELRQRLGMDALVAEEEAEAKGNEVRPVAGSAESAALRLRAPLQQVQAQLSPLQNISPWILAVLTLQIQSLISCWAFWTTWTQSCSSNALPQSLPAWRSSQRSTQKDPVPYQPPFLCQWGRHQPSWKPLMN
Sequence of Steroid hormone receptor ERR1 (Homo sapiens) (P11474 whole entry, looked up, the tested form may be a part): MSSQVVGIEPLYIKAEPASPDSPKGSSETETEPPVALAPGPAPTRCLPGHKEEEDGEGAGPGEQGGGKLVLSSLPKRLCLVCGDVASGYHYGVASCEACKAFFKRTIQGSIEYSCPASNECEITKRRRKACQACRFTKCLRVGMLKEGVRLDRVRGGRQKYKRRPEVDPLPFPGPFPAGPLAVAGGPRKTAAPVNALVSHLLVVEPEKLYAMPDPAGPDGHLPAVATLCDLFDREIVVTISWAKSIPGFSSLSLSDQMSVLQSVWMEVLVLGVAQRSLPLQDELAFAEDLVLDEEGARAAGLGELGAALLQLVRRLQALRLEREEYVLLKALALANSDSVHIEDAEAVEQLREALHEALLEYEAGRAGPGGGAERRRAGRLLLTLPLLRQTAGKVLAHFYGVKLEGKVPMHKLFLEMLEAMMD

| SMILES | outcome [1] | outcome [2] | outcome [3] | outcome [4] | outcome [5] | AC50 [6] | outcome [7] | outcome [8] | outcome [6] | outcome [9] | outcome [10] | AC50 [1] | AC50 [2] | AC50 [3] | AC50 [4] | AC50 [7] |
| --- | --- | --- | --- | --- | --- | --- | --- | --- | --- | --- | --- | --- | --- | --- | --- | --- |
| N=C(N)C(F)(F)C(F)(F)C(F)(F)C(F)(F)C(F)(F)C(F)(F)C(F)(F)F | inactive | inactive | inactive | inactive | inactive | 40.6 µM (active) | inactive | inactive | – | – | – | – | – | – | – | – |
| Nc1cc(Cl)c(N)c(Cl)c1 | inactive | inactive | inactive | inactive | inactive | – | inactive | inactive | inactive | inactive | – | – | – | – | – | – |
| OCC(F)(F)C(F)(F)C(F)(F)C(F)(F)C(F)(F)C(F)F | inactive | inactive | inactive | inactive | inactive | 5.4 µM (active) | inactive | inactive | – | inactive | – | – | – | – | – | – |
| FC(F)(F)C(F)(F)C(F)(F)CI | inactive | inactive | inactive | inactive | inactive | – | inactive | inactive | inactive | – | – | – | – | – | – | – |
| O=C(O)C(F)(F)C(F)(F)C(F)(F)C(F)(F)F | inactive | inactive | inactive | inactive | inactive | – | inactive | inactive | inactive | inactive | inactive | – | – | – | – | – |
| CCCCCCCOC(=O)c1ccccc1C(=O)OCCCCCCC | inactive | inactive | inactive | inactive | inactive | – | inactive | – | inactive | – | inactive | – | – | – | – | – |
| O=C(O)C(F)(F)C(F)(F)F | inactive | inactive | inactive | inactive | inactive | – | inactive | inactive | inactive | inactive | – | – | – | – | – | – |
| [Co] | inactive | inactive | inactive | inactive | inactive | 32.5 µM (active) | inactive | inactive | – | inactive | inactive | – | – | – | – | – |
| O=C(O)C(F)(F)C(F)(F)C(F)(F)C(F)(F)C(F)(F)C(F)(F)C(F)(F)C(F)(F)Cl | – | inactive | – | – | – | 27.2 µM (active) and 31.4 µM (active) | – | inactive | – | – | – | 50 µM (active) | 50 µM (active) | 74.7 µM (active) and 82.8 µM (active) | 49.3 µM (active) and 67.4 µM (active) | 58.7 µM (active) and 50 µM (active) |
| COC(=O)CCC(F)(F)C(F)(F)C(F)(F)C(F)(F)F | inactive | inactive | inactive | inactive | inactive | 5.85 µM (active) | inactive | inactive | – | inactive | – | – | – | – | – | – |
| CCc1c(Br)c(Br)c(Br)c(Br)c1Br | inactive | inactive | inactive | inactive | inactive | – | inactive | – | inactive | – | – | – | – | – | – | – |
| CC/C=C\CCOC(=O)c1ccccc1 | inactive | inactive | inactive | inactive | inactive | – | inactive | inactive | inactive | inactive | – | – | – | – | – | – |
| OCCCC(F)(F)C(F)(F)C(F)(F)F | inactive | inactive | inactive | inactive | inactive | – | inactive | inactive | inactive | inactive | inactive | – | – | – | – | – |
| CCCCCCOC(=O)c1ccccc1O | inactive | inactive | inactive | inactive | inactive | 92.5 µM (active) | inactive | inactive | – | – | – | – | – | – | – | – |
| CCCCCCCCC(F)(F)C(F)(F)C(F)(F)C(F)(F)C(F)(F)C(F)(F)F | inactive | inactive | inactive | inactive | inactive | – | inactive | inactive | inactive | inactive | – | – | – | – | – | – |
| COC(=O)C1CCC(C(=O)OC)CC1 (stereo not drawn) | inactive | inactive | inactive | inactive | – | – | inactive | inactive | inactive | – | inactive | 55.4 µM (active) | – | – | – | – |
| O=C(CC(=O)C(F)(F)C(F)(F)F)C(F)(F)F | inactive | inactive | inactive | inactive | – | – | inactive | inactive | inactive | inactive | – | 150 µM (active) | – | – | – | – |
| FC(F)(F)C(F)(F)C(F)(F)C(F)(F)C(F)(F)C(F)(F)C(F)(F)I | inactive | inactive | inactive | inactive | inactive | 3.7 µM (active) | inactive | inactive | – | – | inactive | – | – | – | – | – |
| c1ccc(-c2ccccc2-c2ccccc2)cc1 | inactive | inactive | inactive | inactive | inactive | 2.75 µM (active) | inactive | inactive | – | – | – | – | – | – | – | – |
| Nc1ccc(Oc2cccc(Oc3ccc(N)cc3)c2)cc1 | – | inactive | inactive | inactive | inactive | 2.58 µM (active) | – | – | – | – | inactive | 27.4 µM (active) | – | – | – | 42 µM (active) |
| FC(F)(F)C(F)(F)CNCC(F)(F)C(F)(F)F | inactive | inactive | inactive | inactive | inactive | – | inactive | inactive | inactive | inactive | – | – | – | – | – | – |
| CO[Si](OC)(c1ccccc1)c1ccccc1 | inactive | inactive | inactive | inactive | inactive | – | inactive | inactive | inactive | inactive | – | – | – | – | – | – |
| CNC(=S)NC | inactive | inactive | inactive | inactive | inactive | 25.9 µM (active) | inactive | inactive | – | – | – | – | – | – | – | – |
| CN(C)Cc1ccccc1O | inactive | inactive | inactive | inactive | inactive | – | inactive | inactive | inactive | – | – | – | – | – | – | – |
